# Source: PubChem BioAssay (Tox21)
# Unmarked numbers belong to inactive results. Results filed as inconclusive are left out. Where a call stands in place of a potency, no number is given. The source made the active and inactive calls. Unless noted, calls come from the whole dose curve; as a rule, active = well fitted curve in the direction sought with a large enough effect in the repeat runs; inconclusive = weak or mixed curves; inactive = no such curve, though single readings can be large; an effect the other way counts as inactive or inconclusive.
# What was measured:
# [1] = qHTS RealTime-Glo MT Cell Viability Assay in HEK293 cells - 24 hour (AID 1224886); note: top concentration of the series differs between compounds; nearly all actives have a fitted effect of over 50% in size
# Outline: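 Assay medium contained NanoLuc luciferase plus cell-permeant prosubstrate, added with HEK293 cells at 600 cells/well. After 5 h at 37 C/5% CO2 compounds were added; plates stayed at 37 C for 40 h with serial luminescence reads.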
# [2] = qHTS RealTime-Glo MT Cell Viability Assay in HEK293 cells - 8 hour (AID 1224887); note: top concentration of the series differs between compounds; nearly all actives have a fitted effect of over 50% in size
# Outline: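 Luminescence, which tracks viable cell number through reduction of the prosubstrate to a NanoLuc substrate, was read over continuous 37 C culture. Cells (600/well) were premixed with reagent and rested 5 h before 23 nL of compound in DMSO was pinned.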
# [3] = A CellTox Green Cytotoxicity Assay to monitor cytotoxicity in HEK293 cells - 16 hour (AID 1224888); note: nearly all actives have a fitted effect of over 35% in size
# Outline: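 Fluorescence from a DNA-binding dye excluded by viable cells was measured repeatedly in the same HEK293 wells (600 cells/well) during continuous compound exposure at 37 C. Each assay gives one read point: 0, 8, 16, 24, 32 or 40 h.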
# [4] = qHTS RealTime-Glo MT Cell Viability Assay in HepG2 cells - 0 hour (AID 1224889); note: nearly all actives have a fitted effect of over 50% in size
# Outline: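 qHTS, HepG2, 600 cells/well, RealTime-Glo (NanoLuc + prosubstrate) added with cells; 5 h preincubation; DMSO compound addition; 37 C; luminescence at 0/8/16/24/32/40 h.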
# [5] = A CellTox Green Cytotoxicity Assay to monitor cytotoxicity in HepG2 cells - 8 hour (AID 1224890); note: nearly all actives have a fitted effect of over 45% in size
# Outline: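 Real-time cytotoxicity: fluorescence of a cell-impermeant cyanine dye binding DNA of dead HepG2 cells, measured repeatedly (0–40 h) during compound exposure at 37 C. Cells seeded 600/well with reagent, dosed after 5 h.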
# [6] = qHTS assay to identify small molecule antagonists of the estrogen receptor alpha (ER-alpha) signaling pathway using the BG1 cell line in the presence of 0.1 nM 17-beta-estradiol - cell viability counter screen (AID 1259241); note: nearly all actives have a fitted effect of over 40% in size
# Outline: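 VM7Luc4E2, 4,000 cells/well, phenol red-free medium + 10% charcoal-stripped FBS; 24 hr plating; cpd + 0.1 nM E2 final, 22 hr 37C/5% CO2; CellTiter-Fluor 30 min, fluorescence.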
# [7] = qHTS assay to identify small molecule phospholipidosis (PLD) inducers (AID 1259344; active = well fitted curve in the direction sought with a large enough effect; an effect the other way counts as inactive or inconclusive)
# Outline: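 Phospholipid accumulation was scored by imaging: fixed, Hoechst-counterstained HepG2 cells stained with LipidTOX Red after 24 h compound exposure at 37 C. Read-outs were pit count and pit intensity per well or per cell, with amiodarone and DMSO controls.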
# [8] = qHTS assay to identify small molecule HDAC inhibitors (AID 1259364); note: nearly all actives have a fitted effect of over 45% in size; note: potency is the fitted concentration of half-maximal effect; for activity change, negative = inhibition: top concentration of the series differs between compounds
# Outline: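 Luminescence read after 30 min room-temperature HDAC-Glo incubation measures cellular class I/II HDAC activity. Compounds were applied for 2 hr at 37 C to HCT-116 wild-type cells seeded the day before.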
# [9] = qHTS assay to identify small molecule HDAC inhibitors - cell viability counter screen (AID 1259365); note: series mostly up to about 92 µM; nearly all actives have a fitted effect of over 50% in size
# Outline: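 Luminescence from CellTiter-Glo, developed 30min at room temperature, reports viability of wild-type HCT-116 cells treated 2hr with compounds at 37 C and 5% CO2 after overnight plating.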
# [10] = qHTS assay to identify small molecule agonists of the sonic hedgehog signaling (Shh) pathway - cell viability counter screen (AID 1259366); note: nearly all actives have a fitted effect of over 50% in size
# Outline: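 Cytotoxicity counter screen run in the same wells as the Shh reporter assay. NIH/3T3 cells carrying a Gli1 response element–driven luciferase were treated with DMSO-dissolved compounds for 24hr, and live-cell protease activity was measured with CellTiter-Fluor.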
# [11] = qHTS assay to identify small molecule antagonists of the sonic hedgehog signaling (Shh) pathway - cell viability counter screen (AID 1259367); note: nearly all actives have a fitted effect of over 55% in size
# Outline: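 Viability was read by CellTiter-Fluor fluorescence in the same wells, reagent added 23 hr into compound treatment and incubated 1 hr at 37C. The 3T3 Gli1-Luc reporter cells (2,000/well) received conditioned medium after compound and ran 24 hr.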
# [12] = qHTS assay to identify small molecule agonists of the sonic hedgehog signaling (Shh) pathway (AID 1259368; calls by dose curve;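 note: NIH/3T3-derived 3T3Gli1-Luc cells carrying a stable Gli1-driven firefly luciferase reporter; series mostly up to about 92 µM; nearly all actives have a fitted effect of over 15% in size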)
# Outline: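 Luminescence was read after 30 min at room temperature with luciferase reagent. Before that, 3T3Gli1-Luc cells (NIH/3T3 clone, stable Gli1-Luc reporter; 2,000/well) were exposed to compounds for 24 hr at 37C, 5% CO2, compounds being added 4 hr post-plating.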
# [13] = qHTS assay to identify small molecule antagonists of the sonic hedgehog signaling (Shh) pathway (AID 1259369; calls by dose curve; note: nearly all actives have a fitted effect of over 45% in size)
# Outline: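 Antagonist mode: compound added to 3T3 Gli1-Luc cells followed by conditioned-medium stimulation, 24 h at 37 C, 5% CO2. Inhibition taken as loss of Gli1-driven luciferase luminescence.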
# [14] = biological target: Estrogen receptor beta (Homo sapiens) (UniProt Q92731); test: qHTS assay to identify small molecule antagonists of the estrogen receptor beta (ER-beta) signaling pathway (AID 1259378; active = well fitted inhibition curve with a large enough effect in the signal ratio in the repeat runs, not every such curve was filed as active; the % refers to the signal ratio)
# Outline: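 Antagonist mode: compounds added to beta-lactamase reporter HEK293T ER-beta-UAS cells stimulated with E2 (1nM final), 16 hr at 37C. LiveBLAzer B/G FRET substrate, 2 hours room temperature, fluorescence read-out.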
# [15] = qHTS assay to identify small molecule agonists of the androgen receptor (AR) signaling pathway in the presence of an antagonist - cell viability counter screen (AID 1259379);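 note: MDA-kb2 human breast cancer cells carrying an MMTV luciferase reporter; series mostly up to about 92 µM; nearly all actives have a fitted effect of over 25% in size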
# Outline: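 Cytotoxicity counter-screen run in the same wells as the nilutamide-challenged (3.0 µM final) AR agonist assay in MDA-kb2 cells. Compounds tested at 15 concentrations for 16 h, 37 °C without CO2; CellTiter-Fluor fluorescence read.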
# [16] = qHTS assay to identify small molecule agonists of the estrogen receptor beta (ER-beta) signaling pathway - cell viability counter screen (AID 1259380); note: nearly all actives have a fitted effect of over 30% in size
# Outline: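 Cell viability counter screen: CellTiter-Glo luminescence (30 min, room temperature) measured in the same wells as the beta-lactamase readout, after 16 hr compound exposure at 37C of ER-beta-bla HEK293T cells in 2% charcoal-stripped FBS medium.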
# [17] = qHTS assay to identify small molecule antagonists of the androgen receptor (AR) signaling pathway using the MDA cell line in the presence of 0.5 nM R1881 - cell viability counter screen (AID 1259242); note: nearly all actives have a fitted effect of over 45% in size
# Outline: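 Live-cell protease activity was measured by CellTiter-Fluor fluorescence after 30 min. Before that, MDA-kb2 MMTV-luciferase cells had 16 hr at 37C without CO2, exposed to test compounds and 0.5 nM R1881 final.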
# [18] = biological target: Estrogen receptor beta (Homo sapiens) (UniProt Q92731); test: qHTS assay to identify small molecule agonists of the estrogen receptor beta (ER-beta) signaling pathway (AID 1259377; active = well fitted activation curve with a large enough effect in the signal ratio in the repeat runs, not every such curve was filed as active; the % refers to the signal ratio)
# Outline: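 HEK293T ER-beta-UAS-bla; 2% charcoal-stripped FBS; cells pre-incubated 6 hr, compound 16 hr, 37C/5% CO2; LiveBLAzer B/G FRET substrate 2 h RT; fluorescence intensity read.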
# [19] = biological target: Estrogen receptor (Homo sapiens) (UniProt P03372); test: qHTS assay to identify small molecule antagonists of the estrogen receptor alpha (ER-alpha) signaling pathway using the BG1 cell line in the presence of 0.1 nM 17-beta-estradiol (AID 1259244); note: nearly all actives have a fitted effect of over 50% in size
# Outline: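 Luciferase luminescence (ONE-Glo, 30 min at room temperature) was read after 22 hr at 37C exposure to compounds plus 17beta-estradiol at 0.1 nM final. Cells were VM7Luc4E2 with endogenous ER-alpha and an ERE-driven luciferase, pre-cultured 5 days in hormone-depleted medium.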
# [20] = biological target: Androgen receptor (Homo sapiens) (UniProt P10275); test: qHTS assay to identify small molecule antagonists of the androgen receptor (AR) signaling pathway using the MDA cell line in the presence of 0.5 nM R1881 (AID 1259243); note: nearly all actives have a fitted effect of over 50% in size
# Outline: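 Luminescent reporter readout (ONE-Glo, 30 min, room temperature) after 16 hr co-treatment of MDA-kb2 cells with test compounds and 0.5 nM R1881 final, at 37C without CO2. The MMTV-driven luciferase responds to both AR and GR.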
# Sequence of Estrogen receptor (Homo sapiens) (P03372 whole entry, looked up): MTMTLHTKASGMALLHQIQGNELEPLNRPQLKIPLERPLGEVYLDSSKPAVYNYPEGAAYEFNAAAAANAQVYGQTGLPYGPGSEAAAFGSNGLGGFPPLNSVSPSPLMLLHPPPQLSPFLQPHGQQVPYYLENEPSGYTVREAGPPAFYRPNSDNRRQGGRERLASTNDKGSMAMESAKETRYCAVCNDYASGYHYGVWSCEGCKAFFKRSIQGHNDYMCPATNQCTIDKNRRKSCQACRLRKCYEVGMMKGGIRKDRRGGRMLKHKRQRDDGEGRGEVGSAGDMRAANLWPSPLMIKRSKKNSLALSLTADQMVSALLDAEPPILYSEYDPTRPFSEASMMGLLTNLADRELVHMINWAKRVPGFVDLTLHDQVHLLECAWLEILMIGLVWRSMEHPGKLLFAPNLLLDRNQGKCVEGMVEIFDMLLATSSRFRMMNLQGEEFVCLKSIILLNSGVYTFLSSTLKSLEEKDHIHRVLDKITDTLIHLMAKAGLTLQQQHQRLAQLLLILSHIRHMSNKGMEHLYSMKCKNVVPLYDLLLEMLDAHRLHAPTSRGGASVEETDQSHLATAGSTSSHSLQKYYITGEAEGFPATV
# Sequence of Estrogen receptor beta (Homo sapiens) (Q92731 whole entry, looked up): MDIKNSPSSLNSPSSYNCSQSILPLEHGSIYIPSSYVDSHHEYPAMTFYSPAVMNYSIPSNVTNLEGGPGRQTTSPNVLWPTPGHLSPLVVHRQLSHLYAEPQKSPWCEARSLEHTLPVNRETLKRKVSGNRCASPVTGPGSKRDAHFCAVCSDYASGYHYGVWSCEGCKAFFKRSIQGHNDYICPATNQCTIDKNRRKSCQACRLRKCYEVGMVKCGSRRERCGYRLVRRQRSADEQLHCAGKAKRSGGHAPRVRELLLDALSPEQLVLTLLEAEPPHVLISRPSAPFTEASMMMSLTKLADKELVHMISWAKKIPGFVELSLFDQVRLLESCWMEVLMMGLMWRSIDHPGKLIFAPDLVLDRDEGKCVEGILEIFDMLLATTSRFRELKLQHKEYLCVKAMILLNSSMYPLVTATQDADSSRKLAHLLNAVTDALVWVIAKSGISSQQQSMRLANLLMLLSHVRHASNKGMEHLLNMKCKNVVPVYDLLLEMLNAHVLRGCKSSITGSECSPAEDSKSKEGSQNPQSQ
# Sequence of Androgen receptor (Homo sapiens) (P10275 whole entry, looked up): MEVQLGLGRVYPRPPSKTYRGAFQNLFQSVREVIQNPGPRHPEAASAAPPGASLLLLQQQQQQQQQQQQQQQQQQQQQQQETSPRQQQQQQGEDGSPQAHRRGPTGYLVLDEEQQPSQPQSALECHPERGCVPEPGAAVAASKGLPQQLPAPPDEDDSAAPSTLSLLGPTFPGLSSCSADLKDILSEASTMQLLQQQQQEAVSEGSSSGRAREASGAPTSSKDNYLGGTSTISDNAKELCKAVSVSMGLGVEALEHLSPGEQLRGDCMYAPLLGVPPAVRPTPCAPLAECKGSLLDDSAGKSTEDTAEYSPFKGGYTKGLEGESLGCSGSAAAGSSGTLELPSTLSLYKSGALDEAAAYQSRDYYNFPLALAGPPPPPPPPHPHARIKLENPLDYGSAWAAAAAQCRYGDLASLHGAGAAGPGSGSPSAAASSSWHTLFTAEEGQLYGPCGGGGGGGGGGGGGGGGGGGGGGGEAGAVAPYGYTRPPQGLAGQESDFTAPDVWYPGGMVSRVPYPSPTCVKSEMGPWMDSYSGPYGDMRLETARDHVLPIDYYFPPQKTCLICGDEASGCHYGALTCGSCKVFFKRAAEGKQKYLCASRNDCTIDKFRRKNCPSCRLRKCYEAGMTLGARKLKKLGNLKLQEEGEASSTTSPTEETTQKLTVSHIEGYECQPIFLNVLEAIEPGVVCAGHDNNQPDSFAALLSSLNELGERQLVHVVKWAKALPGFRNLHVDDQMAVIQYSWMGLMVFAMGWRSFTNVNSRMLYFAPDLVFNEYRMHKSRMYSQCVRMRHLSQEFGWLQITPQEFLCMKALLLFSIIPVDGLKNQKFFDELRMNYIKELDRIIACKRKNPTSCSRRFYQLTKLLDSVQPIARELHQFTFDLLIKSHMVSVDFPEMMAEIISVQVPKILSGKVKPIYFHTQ
smiles,measurement,setting,value
N[C@@H](Cc1ccc(O)cc1)C(=O)O,"activity change, negative = cytotoxicity",[1],-0.381% [at 6.97 µM]
same,"activity change, negative = cytotoxicity",[2],10.4% [at 6.97 µM]
same,activity change,[3],"0.851% [at 6.97 µM, active compounds read high]"
same,"activity change, negative = cytotoxicity",[4],-4.17% [at 6.97 µM]
same,cytotoxicity increase,[5],-2.53% [at 6.97 µM]
same,"activity change, negative = cytotoxicity",[6],-0.913% [at 8.39 µM]
same,outcome,[7],inactive
same,"activity change, negative = inhibition",[8],6.85% [at 8.39 µM]
same,"activity change, negative = cytotoxicity",[9],0.0609% [at 8.39 µM]
same,"viability change, negative = cytotoxic",[10],-1.95% [at 8.39 µM]
same,"viability change, negative = cytotoxic",[11],0.133% [at 8.39 µM]
same,activity change,[12],-0.171% [at 8.39 µM]
same,"activity change, negative = inhibition",[13],29.1% [at 8.39 µM]
same,"activity, negative = inhibition",[14],-4.71% [at 8.39 µM]
same,"activity change, negative = cytotoxicity",[15],0.232% [at 8.39 µM]
same,"activity change, negative = cytotoxicity",[16],10.1% [at 8.39 µM]
CC(C)=CCC/C(C)=C/COC=O,Potency,[1],inactive
same,Potency,[2],inactive
same,Potency,[3],inactive
same,Potency,[4],inactive
same,Potency,[5],inactive
same,outcome,[6],inactive
same,outcome,[17],inactive
same,Potency,[8],inactive
same,outcome,[9],inactive
same,outcome,[11],inactive
same,outcome,[12],inactive
same,Potency,[13],inactive
same,Potency,[18],inactive
same,outcome,[15],inactive
same,outcome,[16],inactive
NCCOCCN,Potency,[1],inactive
same,Potency,[2],inactive
same,Potency,[3],inactive
same,Potency,[4],inactive
same,Potency,[5],inactive
same,outcome,[6],inactive
same,outcome,[17],inactive
same,outcome,[19],inactive
same,Potency,[8],inactive
same,outcome,[9],inactive
same,outcome,[10],inactive
same,outcome,[11],inactive
same,outcome,[12],inactive
same,Potency,[13],inactive
same,outcome,[15],inactive
same,outcome,[16],inactive
COP(=O)(O)OP(=O)(O)OC,Potency,[1],inactive
same,Potency,[2],inactive
same,Potency,[3],inactive
same,Potency,[4],inactive
same,Potency,[5],inactive
same,outcome,[6],inactive
same,outcome,[17],inactive
same,outcome,[19],inactive
same,Potency,[8],inactive
same,outcome,[9],inactive
same,outcome,[10],inactive
same,outcome,[11],inactive
same,Potency,[13],inactive
same,Potency,[18],inactive
same,Potency,[14],inactive
same,outcome,[15],inactive
same,outcome,[16],inactive
CC(C)OC(=O)CCC(=O)OC(C)C,Potency,[1],inactive
same,Potency,[2],inactive
same,Potency,[3],inactive
same,Potency,[4],inactive
same,Potency,[5],inactive
same,outcome,[6],inactive
same,outcome,[17],inactive
same,outcome,[9],inactive
same,outcome,[11],inactive
same,Potency,[18],inactive
same,Potency,[14],inactive
same,outcome,[15],inactive
same,outcome,[16],inactive
N#CCC(=O)NN,Potency,[1],inactive
same,Potency,[2],inactive
same,Potency,[3],inactive
same,Potency,[4],inactive
same,Potency,[5],inactive
same,outcome,[6],inactive
same,outcome,[19],inactive
same,outcome,[7],inactive
same,outcome,[9],inactive
same,outcome,[10],inactive
same,outcome,[11],inactive
same,outcome,[12],inactive
same,Potency,[13],inactive
same,outcome,[15],inactive
same,outcome,[16],inactive
C/C=C(\C)C(=O)OCCc1ccccc1,Potency,[1],inactive
same,Potency,[2],inactive
same,Potency,[3],inactive
same,Potency,[4],inactive
same,Potency,[5],inactive
same,outcome,[6],inactive
same,outcome,[17],inactive
same,Potency,[8],27.3 µM (active)
same,outcome,[9],inactive
same,outcome,[10],inactive
same,outcome,[11],inactive
same,outcome,[12],inactive
same,Potency,[13],inactive
same,outcome,[15],inactive
same,outcome,[16],inactive
CCCCCCCCCCOC(C)=O,Potency,[1],inactive
same,Potency,[2],inactive
same,Potency,[3],inactive
same,Potency,[4],inactive
same,Potency,[5],inactive
same,outcome,[6],inactive
same,outcome,[17],inactive
same,outcome,[19],inactive
same,Potency,[8],inactive
same,outcome,[9],inactive
same,outcome,[10],inactive
same,outcome,[11],inactive
same,Potency,[13],inactive
same,outcome,[15],inactive
same,outcome,[16],inactive
OCC1CCC(CO)CC1 (stereo not given),Potency,[1],inactive
same,Potency,[2],inactive
same,Potency,[3],inactive
same,Potency,[4],inactive
same,Potency,[5],inactive
same,outcome,[6],inactive
same,Potency,[20],inactive
same,outcome,[19],inactive
same,Potency,[8],inactive
same,outcome,[9],inactive
same,outcome,[10],inactive
same,outcome,[11],inactive
same,outcome,[12],inactive
same,Potency,[13],inactive
same,Potency,[18],inactive
same,Potency,[14],inactive
same,outcome,[15],inactive
same,outcome,[16],inactive
